# Reference: PubChem BioAssay (Tox21)
# Results filed as inconclusive are left out. Entries that show only a call come without a potency. Active and inactive are the calls of the source. Calls follow the shape of the full dose curve.
# Target: Progesterone receptor (Homo sapiens) (UniProt P06401)
# Experiment: qHTS assay to identify small molecule agonists of the progesterone receptor (PR) signaling pathway (AID 1346784); also: nearly all actives have a fitted effect of over 30% in size
# Conditions: PR-UAS-bla HEK293T, beta-lactamase FRET ratio, 16 h; series mostly up to 92.4 µM
# Source text: U.S. Tox21 Program National Center for Advancing Translational Sciences [NCATS] NIH Chemical Genomics Center [NCGC] U.S. Environmental Protection Agency [EPA] National Institutes of Environmental Health Sciences [NIEHS] National Toxicology Program [NTP] U.S. Food and Drug Administration [FDA] […] Endocrine disrupting chemicals (EDCs) and their interactions with steroid hormone receptors like PR causes disruption of normal endocrine function. To identify the compounds that activate PR signaling, a PR-UAS-bla GripTite cell line i.e. PR-UAS-bla HEK 293T (Invitrogen, Carlsbad, CA, USA) containing a beta-lactamase reporter gene under the control of an Upstream Activator Sequence (UAS) was used to screen Tox21 10K compound library.
# Tox21 Assay Protocol Summary: PR-UAS-bla HEK 293T cells were dispensed at 3,000 cells/5 uL of assay medium containing 2% charcoal stripped FBS per well into black wall/clear-bottom 1536-well plates using a Multidrop Combi (ThermoFisher Scientific, Waltham, MA) dispenser. After the assay plates were incubated at a 37C and 5% CO2 for 6hr, 23 nL of compounds dissolved in DMSO, positive controls or DMSO only was transferred to the assay plate by a Pintool station (Kalypsys, San Diego, CA). The plates were incubated at 37C and 5% CO2 for 16hr. Then 1 uL of LiveBLAzer B/G FRET substrate was added using a BioRAPTR FRD (Flying Reagent Dispenser, Aurora Discovery, San Diego, CA). After the plates were incubated at room temperature for 2 hours, fluorescence intensity was measured by an Envision plate reader (PerkinElmer, Shelton, CT).
# Potency is read from the fitted curve at half-maximal effect.
# Progesterone receptor (Homo sapiens), sequence (P06401 whole entry, looked up): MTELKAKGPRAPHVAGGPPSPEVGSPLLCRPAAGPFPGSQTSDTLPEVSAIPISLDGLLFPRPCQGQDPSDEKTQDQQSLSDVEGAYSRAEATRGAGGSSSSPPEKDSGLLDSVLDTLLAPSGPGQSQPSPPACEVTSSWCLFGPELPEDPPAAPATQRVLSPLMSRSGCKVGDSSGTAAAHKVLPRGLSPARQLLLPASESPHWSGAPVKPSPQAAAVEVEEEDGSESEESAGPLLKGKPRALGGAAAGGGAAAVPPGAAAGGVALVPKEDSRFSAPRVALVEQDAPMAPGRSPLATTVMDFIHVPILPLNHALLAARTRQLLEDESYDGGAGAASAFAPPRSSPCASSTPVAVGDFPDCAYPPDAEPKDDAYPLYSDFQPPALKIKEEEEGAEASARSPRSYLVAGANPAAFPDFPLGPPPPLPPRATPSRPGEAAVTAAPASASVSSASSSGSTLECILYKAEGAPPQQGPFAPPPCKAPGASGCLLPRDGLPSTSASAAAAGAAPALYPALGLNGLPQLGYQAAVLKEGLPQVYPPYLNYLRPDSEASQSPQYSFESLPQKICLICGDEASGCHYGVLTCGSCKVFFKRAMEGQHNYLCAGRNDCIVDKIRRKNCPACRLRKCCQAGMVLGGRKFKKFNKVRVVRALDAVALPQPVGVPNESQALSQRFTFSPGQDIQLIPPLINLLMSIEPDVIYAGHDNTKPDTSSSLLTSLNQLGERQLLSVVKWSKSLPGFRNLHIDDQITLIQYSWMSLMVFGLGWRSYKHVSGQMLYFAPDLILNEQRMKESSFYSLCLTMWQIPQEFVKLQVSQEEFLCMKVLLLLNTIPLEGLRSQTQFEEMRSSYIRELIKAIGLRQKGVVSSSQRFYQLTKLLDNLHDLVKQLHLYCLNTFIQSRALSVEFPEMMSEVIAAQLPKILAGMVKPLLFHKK
row,Compound,Potency
1,CC1(C)O[C@@H]2C[C@H]3[C@@H]4CCC5=CC(=O)C=C[C@]5(C)[C@H]4[C@@H](O)C[C@]3(C)[C@]2(C(=O)CO)O1,0.133 µM (active)
2,C1COCO1,inactive
3,C/C(=N/NC(=O)c1ccncc1)C(=O)O,inactive
4,C=CC(C)(O)CCCC(C)CCCC(C)CCCC(C)C (stereo not given),13.6 µM (active)
5,CCCCC(=O)O[C@]1(C(=O)CO)[C@@H](C)C[C@H]2[C@@H]3CCC4=CC(=O)C=C[C@]4(C)[C@@]3(F)[C@@H](O)C[C@@]21C,0.0019 µM (active)
6,CCC(=O)OC/C=C/c1ccccc1,inactive
7,OC/C(Br)=C(\Br)CO,inactive
8,CN1Cc2cc(C(=O)N3CCC(C4CCNCC4)CC3)ccc2N[C@@H](CC(=O)O)C1=O,inactive
9,CCCc1c(OCCCOc2ccc(OCC(=O)O)cc2)ccc(C(C)=O)c1O,inactive
10,CCCCC(CC)CNCC(CC)CCCC (stereo not given),inactive
11,Cc1c(C(=O)NN2CCCCC2)nn(-c2ccc(Cl)cc2Cl)c1-c1ccc(Cl)cc1,inactive
12,COCCOC(=O)C1=C(C)NC(C)=C(C(=O)OC/C=C/c2ccccc2)C1c1cccc([N+](=O)[O-])c1 (stereo not given),inactive
13,Nc1c(I)cc(I)c(C(=O)N(CCC(=O)O)c2ccccc2)c1I,inactive
14,CC(C)(C)CC(C)(C)c1ccc(OCCO)cc1,inactive
15,CC(=O)Oc1ccc(C(=C2CCCCC2)c2ccc(OC(C)=O)cc2)cc1,inactive
16,O=S(=O)(c1ccccc1)c1ccc(Cl)cc1,inactive
17,C=CCNc1nc(NCC=C)nc(N2CCN(C(c3ccc(F)cc3)c3ccc(F)cc3)CC2)n1,inactive
18,Nc1ccc(S(=O)(=O)O)cc1,inactive
19,O=C1NCCN1,inactive
20,C/C=C(\C)C(=O)OCCC(C)CCC=C(C)C (stereo not given),inactive

row,Compound,Potency
1,CCCCCCCCCOC(C)=O,inactive
2,Cc1nc2ccccc2s1,inactive
3,CC1(C)C(=O)N(Br)C(=O)N1Cl,inactive
4,CNC(=S)NC,inactive
5,CCc1cccc(N(C)C(N)=Nc2cccc3ccccc23)c1,inactive
6,CCC(C(=O)OCCOCCN(CC)CC)c1ccccc1 (stereo not given),inactive
7,COC(=O)[C@@H]1CC2=CC(=O)CC[C@]2(C)[C@@]23O[C@@H]2C[C@@]2(C)[C@@H](CC[C@@]24CCC(=O)O4)[C@H]13,inactive
8,CO[Si](C)(OC)OC,inactive
9,COc1ccccc1N=Nc1c(S(=O)(=O)O)cc2cc(S(=O)(=O)O)cc(NC(C)=O)c2c1O,inactive
10,CCCOC(=O)c1ccc(N)cc1,inactive
11,CC1=CC(=O)CC(C)(C)C1(O)/C=C/C(C)=C\C(=O)O (stereo not given),inactive
12,CC(C)CCCCCCOC(=O)CCCCC(=O)OCCCCCCC(C)C,inactive
13,CC(CCO)CCc1ccccc1 (stereo not given),inactive
14,Nc1ccc(S(=O)(=O)O)c(N)c1,inactive
15,CC(=O)[C@H]1CC[C@H]2[C@@H]3C[C@H](C)C4=CC(=O)CC[C@]4(C)[C@H]3[C@@H](O)C[C@]12C,0.0067 µM (active)
16,C=C(C)C(=O)OCCOC(=O)CC(C)=O,inactive
17,CC(C)CCCCCOC(=O)CCCCC(=O)OCCCCCC(C)C,inactive
18,O=C(N/N=C/c1ccc([N+](=O)[O-])o1)c1ccc(O)cc1,inactive
19,O=C(O)Cc1ccc(-c2ccccc2)cc1,inactive
20,CC(=O)Nc1ccc(N)cc1,inactive
